S2 tox: viability counter-screen for ATXN expression inhibitors; 0.49% of 400,000 active; Potency, µM (titrated, usually from 56.7 µM), hits mostly cytotoxic; AID 651635; S2 cells (HEK-293 line with an ATXN2-luciferase reporter) viability, CellTiter-Fluor protease fluorescence, 24 h; note: nearly all actives have a fitted effect of over 40% in size
ATXN2 expr inh: reduces ATXN2 reporter expression in HEK-293 cells; HEK-293 ATXN2-luciferase reporter, luminescence, 24 h; Potency, µM (titrated, usually from 57 µM), for inactives: at the highest dose activity change, negative = inhibition, actives largely listed as inhibitors; 0.72% of 360,000 active; AID 1745845; note: % is set by controls: 0 for no effect and ±100 for the full control effect; nearly all actives have a fitted effect of over 55% in size
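ATXN2-luciferase reporter cells (luciferase flanked by upstream and downstream ATXN2 gene portions) were treated 24 h at 37 °C with compounds at up to 57 uM. SteadyGlo luminescence gave expression; GF-AFC fluorescence gave viability.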
KB-3-1 tox: kills parental KB-3-1 adenocarcinoma cells; 1.4% of 400,000 active; KB-3-1 viability, CellTiter-Glo ATP luminescence, 72 h; AID 1347075; Potency, µM (highest dose often 46.1 µM), hits mostly cytotoxic; note: % is set by controls: 0 for no effect and ±100 for the full control effect; nearly all actives have a fitted effect of over 60% in size
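Viability of parental KB-3-1 cells, measured by CellTiter-Glo luminescence, followed a 72 h incubation at 37 °C with pinned compounds in phenol-red-free DMEM containing 10% FBS.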
KB-V1 cytotox: KB-V1 MDR subline cytotoxicity; Potency, µM (doses to about 46.1 µM), hits mostly cytotoxic; 3.4% of 400,000 active; KB-V1 MDR cells viability, CellTiter-Glo, 72 h; note: % is set by controls: 0 for no effect and ±100 for the full control effect; nearly all actives have a fitted effect of over 60% in size
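Drug-selected KB-V1 cells, grown in DMEM lacking phenol red with 10% FBS, receive compound titrations; after three days at 37 degrees C, surviving cell ATP is quantified by CellTiter-Glo luminescence and responses normalized and curve-fitted.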
HepG2 viability: counter-screen for TGF-b inhibitors: cytotoxicity in HepG2 cells; HepG2 CAGA-GFP viability, ATP luminescence, 18 h; Potency, µM (series often up to 46.1 µM), without a hit: at the highest dose activity change, negative = cytotoxicity, hits mostly cytotoxic; 0.76% of 410,000 active; AID 588856
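CellTiter-Glo luminescence gave cytotoxicity after 18 hours at 37 degrees C. The cells were HepG2 CAGA-GFP in 1% FBS DMEM, stimulated with 500 pg/mL TGF-beta after compound addition. %Activity was normalised to no-cell wells (complete cell-killing) and DMSO (no toxicity), and curves were fitted and classified.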
TGFb inhibitor: blocks TGF-b signaling | HepG2 CAGA-GFP TGF-b/SMAD3 reporter, GFP fluorescence, 18 h; TGF-beta stimulated, 500 pg/mL final | Potency, µM (top dose mostly 46.1 µM), for the others: at the top dose activity, negative = inhibition, most hits filed as inhibitors | AID 588855 | 1.2% of 410,000 active; note: % is set by controls: 0 for no effect and ±100 for the full control effect; nearly all actives have a fitted effect of over 65% in size
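First, reporter cells (HEPG2 CAGA-GFP) rested 2 h at 37 degrees C. Next, compounds were pinned in and TGF-beta added to 500 pg/mL final. After 18 h, GFP was imaged per cell and summed per well.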
Starred values were filed as active, the others as inactive; i = inactive; ? = inconclusive; . = not tested or not shown. Sampled rows, rich in hits. Any-hit rate of the full collection: about 5.9%. Calls come from the whole dose curve; as a rule, active = well fitted curve in the direction sought with a large enough effect; inconclusive = small, poorly fitted or top-dose-only effect, or another doubt; inactive = no such curve, though single readings can be large; an effect the other way counts as inactive or inconclusive. Potency is the fitted concentration of half-maximal effect.

SMILES	S2 tox	ATXN2 expr inh	KB-3-1 tox	KB-V1 cytotox	HepG2 viability	TGFb inhibitor
CCn1c(=O)n(CC)c2cc(N3CCCCC3)c(NC(=O)Nc3cc(C)cc(C)c3)cc21	i	-2%	i	?	-9%	-14%
Cc1cccc(-c2noc(-c3ccc4c(c3)OCO4)n2)c1	.	64%	i	?	-3%	0%
CN(C)/[N+]([O-])=N/Oc1cc(O/[N+]([O-])=N/N2CCCC2CO)c([N+](=O)[O-])cc1[N+](=O)[O-] (stereo not given)	.	.	.	.	-23%	-29%
CN(C)c1ccc(C(=O)c2ccc(N(C)C)c3ccccc23)cc1	i	64%	0.092µM*	?	-10%	?
Cc1cccc(CCNc2ncnc3onc(-c4ccc(Cl)cc4)c23)c1	i	1%	i	21µM*	-8%	-4%
CCOC(=O)c1ccccc1NC(=O)c1ccc(Cl)c(S(=O)(=O)N2CCOCC2)c1	i	-3%	i	7.3µM*	-16%	4%
CNc1c(Br)cc(C=O)cc1Br	.	.	i	i	2%	12%
COC(=O)c1ccc(NC(=O)c2nc(S(=O)(=O)Cc3cccc(C)c3)ncc2Cl)cc1	28µM*	?	15µM*	9.2µM*	22µM*	?
CC1CCCCN1c1nnc(NC(=O)Nc2ccccc2F)s1 (stereo not given)	i	71%	i	i	-13%	-11%
CCOC(=O)c1ccc(NC(=O)CCC(=O)N2CCSc3ccccc32)cc1	.	.	.	.	-36%	?
Cc1[nH]cnc1C[C@H]1CCc2c(C)c3ccccc3n2C1=O	i	.	.	.	.	.
N#CCSc1nnc(COc2cccc3ccccc23)n1-c1ccccc1	?	?	16µM*	16µM*	-32%	?
CCC(C)NC(=O)CSc1ccc(S(=O)(=O)N(C)C2CCCCC2)cn1 (stereo not given)	?	-29%	i	12µM*	-11%	-22%
CCCN(CCC)c1nc(NC2CCN(C(=O)OCC)CC2)nc(OC)n1	?	-22%	?	16µM*	-2%	?
CN(Cc1ccccc1)S(=O)(=O)c1ccc(Cl)c(C(=O)N2CCC2)c1	i	-7%	i	16µM*	-12%	-14%
CCC(C)(C)c1ccc(OCCCC[n+]2cccc(C)c2C)c(C(C)(C)CC)c1	.	.	?	i	-132%	10µM*
Cc1cc(C2=NNC(=NC3CC3)SC2)c(C)n1Cc1ccco1	?	?	3.3µM*	5.2µM*	-41%	?
O=C1CC(c2nc3ccccc3n2CCC2CCCCC2)CN1c1ccccc1Cl (stereo not given)	i	5%	i	?	-14%	-17%
COc1ccc(C(=O)CC2(O)C(=O)N(Cc3ccccc3Cl)c3ccccc32)cc1 (stereo not given)	?	?	?	18µM*	-12%	-19%
COc1cccc(/C=C2\SC(=S)N(CCCC(=O)N(CCO)c3ccccc3)C2=O)c1	?	22µM*	?	?	-58%	?
COc1ccccc1CNC(=O)C1CC2Cn3c(nc4cc(C)c(C)cc43)C2N1C (stereo not given)	i	0%	13µM*	i	-13%	-2%
O=C(CCCOc1ccccc1)Nc1ccc(Cl)c(S(=O)(=O)N2CCOCC2)c1	i	-24%	?	?	-2%	?
Cc1nn(CCC(=O)NCc2cccc(Br)c2)c(=O)c2nn(-c3ccccc3)c(C)c12	.	.	i	i	-29%	-22%
COC(=O)C1CCCCN1Cc1ccc2c(c1)CN(C(=O)c1ccc(F)cc1)CCO2 (stereo not given)	i	.	.	.	.	.

From PubChem
